Where “and” joins values, the source holds several entries; their conditions need not be identical. Equal values may be shown once. Compounds without any hit were thinned out: in the full panel of roughly 79,000, 15% have a hit. A structure can be active in one record and inactive in another. Calls of active or inactive are those of the source. Cut-off read from the data, not from the text of the source: active = growth inhibition above about 70%; inactive = the rest.
assay: NCI Yeast Anticancer Drug Screen. Data for the rad50 strain (AID 155);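 note: 0% = growth of vehicle-only cultures of the same strain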; settings: S. cerevisiae rad50 strain growth inhibition; at 50.0 µM; stronger effect = higher value
Outline: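 Yeast carrying a defined DNA repair defect were exposed to test compounds, and growth was compared with vehicle-treated controls to give percent inhibition.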

Question: For `O=c1[nH]cnc2[nH]cc(CN3CCCCC3)c12`, which growth inhibition is on record?
Answer: 17.8% (inactive)

Question: Which growth inhibition does the source give for `NCCBr` here?
Answer: -8.5% (inactive) and -19.5% (inactive)

Question: With `CSc1ncc(COP(=S)(OCc2cnc(SC)nc2N)OCc2cnc(SC)nc2N)c(N)n1` as the molecule, how does the growth inhibition read?
Answer: -39.3% (inactive)

Question: For `O=[N+]([O-])c1ccc(O)c(Cl)c1`, which growth inhibition is on record?
Answer: 68.7% (inactive)

Question: For `CCN(CC)CC(=O)c1ccc2c(ccc3ccccc32)c1`, which growth inhibition is on record?
Answer: 99.2% (active)

Question: For `Cc1ccc([C@H]2N[C@@H]2c2ccccn2)cc1`, which growth inhibition is on record?
Answer: 6.35% (inactive)

Question: With `CCC1(C2=CCCCC2)C(=O)NC(=S)NC1=O` as the molecule, how does the growth inhibition read?
Answer: 8.05% (inactive) and 60.1% (inactive)

Question: With `Cn1cnc(C(=N)[Se])c1N` as the molecule, how does the growth inhibition read?
Answer: 83.4% (active)

Question: With `CCOC(=O)NC(=S)[S][Sb]([S]C(=S)NC(=O)OCC)[S]c1nc2ccc(N=Nc3ccc(NS(=O)(=O)c4ccc(NC(=O)C(N5CC5)(N5CC5)N5CC5)cc4)cc3)cc2s1` as the molecule, how does the growth inhibition read?
Answer: 99.2% (active)

Question: Which growth inhibition does the source give for `COc1ccccc1/C=C(/C)[N+](=O)[O-]` here?
Answer: 99.5% (active)

Question: With `O=c1oc2ccccc2c(O)c1C(c1ccc(OCc2ccccc2)cc1)c1c(O)c2ccccc2oc1=O` as the molecule, how does the growth inhibition read?
Answer: 63.3% (inactive)

Question: For `COc1cc(N(CCCl)CCCl)ccc1C=Nc1cccc(Cl)c1`, which growth inhibition is on record?
Answer: 84% (active)

Question: With `O=[N+]([O-])c1cc2c([N+](=O)[O-])cccc2o1` as the molecule, how does the growth inhibition read?
Answer: 95.9% (active)

Question: With `ClCCN(CCCl)c1ccc(C2N(Cc3ccc(N(CCCl)CCCl)cc3Cl)CCCN2Cc2ccc(N(CCCl)CCCl)cc2Cl)cc1` as the molecule, how does the growth inhibition read?
Answer: 96.2% (active)

Question: With `CCN(Cc1ccccc1)CC(O)c1ccc(Cl)c(Cl)c1` (centres undefined) as the molecule, how does the growth inhibition read?
Answer: 9.25% (inactive)

Question: For `FC1(F)C(Cl)=[C]([Hg][C]2=C(Cl)C(F)(F)C(F)(F)C(F)(F)C2(F)F)C(F)(F)C(F)(F)C1(F)F`, which growth inhibition is on record?
Answer: 98.6% (active)

Question: With `CCn1c(O)c(C(=O)NC(C)c2ccc([N+](=O)[O-])cc2)c(=O)n(CC)c1=S` (centres undefined) as the molecule, how does the growth inhibition read?
Answer: 86.5% (active)

Question: Which growth inhibition does the source give for `CC(=O)[O][Hg][c]1ccccc1N` here?
Answer: 91.6% (active)

Question: Which growth inhibition does the source give for `CCC[CH2][Sn]1([CH2]CCC)[O]Cc2nc(C)ccc2[O]1` here?
Answer: 77.5% (active)

Question: Which growth inhibition does the source give for `CCCCCCCCCCCCC(=O)[O][Hg][c]1ccccc1` here?
Answer: 99.2% (active)

Question: For `CN(C)CC1CC2C3CC=C4CC(O)CCC4(C)C3CCC2(C)C1=O` (centres undefined), which growth inhibition is on record?
Answer: 88% (active)

Question: For `CC(=O)O.CC(=O)[O-].CC(=O)[O-].[Co+3].[NH-]CC[NH-].[NH-]CC[NH-]`, which growth inhibition is on record?
Answer: 23.3% (inactive)

Question: For `Nc1nc(CCl)cs1`, which growth inhibition is on record?
Answer: -2.05% (inactive) and -11.7% (inactive)

Question: With `CC1=CCC2(C)C3CCC4(C)C(O)CCC4C3CCC2(C)C1` (centres undefined) as the molecule, how does the growth inhibition read?
Answer: 70.8% (active)

Question: Which growth inhibition does the source give for `CC1CCC2(NC1)OC1CC3C4CC=C5CC(O)CCC5(C)C4CCC3(C)C1C2C` (centres undefined) here?
Answer: 90.8% (active) and 98.2% (active)

Question: Which growth inhibition does the source give for `CCN1CCC(O)(c2ccc(Cl)c(Cl)c2)C(C(=O)c2ccc(Cl)c(Cl)c2)C1` (centres undefined) here?
Answer: 99.7% (active)

Question: For `O=C(c1ccccc1)c1c(CC(O)c2ccccn2)n(C(=O)c2ccccc2)c2ccccc12` (centres undefined), which growth inhibition is on record?
Answer: 77.5% (active)

Question: Which growth inhibition does the source give for `CC(O[Si](c1ccccc1)(c1ccccc1)C(C)(C)C)[C@H](NC(=O)OC(C)(C)C)C(=O)O` (some centres undefined) here?
Answer: 86% (active)

Question: With `CC(C)=CC1CC(C)C2(CCC3(C)CC4C(C(=O)CC4(C)O)/C(C=O)=C\CC32)O1` (centres undefined) as the molecule, how does the growth inhibition read?
Answer: 94.5% (active)

Question: Which growth inhibition does the source give for `CC(=O)O[C@H]1C[C@@H]2OC3C=C(C)CCC3(C)[C@@]1(C)[C@@]21CO1` (some centres undefined) here?
Answer: 92.5% (active) and 18.9% (inactive)

Question: Which growth inhibition does the source give for `O=C1NC(=O)C([N+](=O)[O-])C(=O)N1` here?
Answer: 62.9% (inactive)

Question: With `N#C[S-].[Nd+3].c1ccc(-c2ccccn2)nc1.c1ccc(-c2ccccn2)nc1.c1ccc(-c2ccccn2)nc1` as the molecule, how does the growth inhibition read?
Answer: 91.2% (active)

Question: For `CC(=O)Nc1ccccc1[As](O[As](c1ccccc1)c1ccccc1NC(C)=O)c1ccccc1` (centres undefined), which growth inhibition is on record?
Answer: 99.5% (active)

Question: With `Oc1cccc[c]1[Hg][Cl]` as the molecule, how does the growth inhibition read?
Answer: 99.5% (active)

Question: With `Nc1nc(N)c(-c2ccc(Cl)c(Cl)c2)c(CCc2ccc(CNC(=O)Nc3ccc(S(=O)(=O)F)cc3)cc2)n1` as the molecule, how does the growth inhibition read?
Answer: 56.8% (inactive)

Question: Which growth inhibition does the source give for `C1CC[N-]CC1.CC(=N\O)/C(C)=N/O.CC(=N\O)/C(C)=N/O.OC1[CH-]CCCC1.[Co+2]` here?
Answer: 23.9% (inactive)

Question: For `CC(=O)OC1C2(CC3N4C(=O)C5(CO)SSC4(CC31O)C(=O)N5C)OC(C)C(C)(C)C2=O` (centres undefined), which growth inhibition is on record?
Answer: 90.2% (active)

Question: Which growth inhibition does the source give for `C[C@H]1C/C=C/[C@H]2[C@@H]3O[C@]3(C)[C@@H](C)[C@H]3[C@H](Cc4ccccc4)NC(=O)[C@]32OC(=O)O/C=C/[C@@](C)(O)C1=O` here?
Answer: 72.7% (active)

Question: For `C1CC[N-]CC1.[Cl][Au]([Cl])[Cl]`, which growth inhibition is on record?
Answer: 93.3% (active)
